Source: PubChem (National Center for Advancing Translational Sciences (NCATS))
Hits are enriched below; roughly 3% of the tested compounds scored in any of these assays.
TbPYK inhibitor – inhibitors of Trypanosoma brucei pyruvate kinase; 410,000 compounds, 0.12% hits; Potency, µM (titrated, usually from 76.8 µM), hits mostly inhibitors; Q57TT1; TbPYK enzyme, Kinase-Glo Plus ATP luminescence, 45 min; further: nearly all actives have a fitted effect of over 50% in size
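Quantitative HTS: titrated library compounds versus trypanosomal pyruvate kinase in TEA buffer (pH 7.2) containing KCl, MgCl2, BSA and Tween-20. Reactions were initiated with ADP, 130 uM final. Kinase-Glo Plus luminescence was read after 45 min at RT.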
RE007 growth inh – less growth of the S. pombe RE007 Vpr strain | Potency, µM (doses to about 92.2 µM), usual class: inhibitors | S. pombe RE007 Vpr strain, BacTiter-Glo ATP luminescence, 24 h | 360,000 compounds, 0.21% hits; active means well fitted falling curve with a large enough effect; inconclusive means small, poorly fitted or top-dose-only effect; inactive means no such curve, though single readings can be large or run the other way; further: nearly all actives have a fitted effect of over 50% in size
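Fission yeast strain RE007, carrying one chromosomally integrated HIV-1 vpr copy, was seeded at OD 0.01 in PMG+AL medium with 23 nL pinned compound. After 24 h at 30 °C and 99% humidity, viability was read by BacTiter-Glo luminescence.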
LmPK inhibitor – inhibitors of Leishmania mexicana pyruvate kinase. Q27686. purified LmPK, Kinase-Glo ATP luminescence, 1 h. Potency, µM (series often up to 57.5 µM), hits mostly inhibitors. 290,000 compounds, 0.37% hits. AID 1721
Target sequence (Q27686 whole entry, looked up): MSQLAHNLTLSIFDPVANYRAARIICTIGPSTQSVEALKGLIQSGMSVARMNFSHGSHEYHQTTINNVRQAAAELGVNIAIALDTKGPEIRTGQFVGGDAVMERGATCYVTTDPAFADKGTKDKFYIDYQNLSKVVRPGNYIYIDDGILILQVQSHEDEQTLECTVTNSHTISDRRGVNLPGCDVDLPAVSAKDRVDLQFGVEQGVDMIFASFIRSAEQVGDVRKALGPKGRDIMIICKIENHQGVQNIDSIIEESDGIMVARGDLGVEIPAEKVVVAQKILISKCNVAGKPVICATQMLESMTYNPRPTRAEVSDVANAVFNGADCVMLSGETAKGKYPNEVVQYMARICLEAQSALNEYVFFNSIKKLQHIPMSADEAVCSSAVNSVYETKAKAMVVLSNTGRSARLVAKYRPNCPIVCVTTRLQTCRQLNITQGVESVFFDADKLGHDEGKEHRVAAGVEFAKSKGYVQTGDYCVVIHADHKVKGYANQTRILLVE
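0.1 nM LmPK, 0.5 mM PEP, 0.1 mM ADP; 50 mM imidazole pH 7.2, 7 mM MgCl2, 50 mM KCl; 1 h RT. Kinase-Glo luminescence readout, normalized to no-enzyme (full inhibition) and uninhibited wells.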
Sm TGR block – inhibitors of Schistosoma mansoni thioredoxin glutathione reductase; Potency, µM (titrated, usually from 114 µM), most hits filed as inhibitors; 360,000 compounds, 3% hits; purified TGR, DTNB reduction, TNB absorbance 405 nm; Q962Y6; further: nearly all actives have a fitted effect of over 60% in size
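Kinetic colorimetric format: TGR-catalysed, NADPH-driven DTNB reduction monitored via TNB absorbance. Enzyme dispensed at 20 nM; compound exposure 15 min at room temperature before reaction start.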
Each line names hits and unclear results; the compound was inactive in the other large screens. Unless noted, the call rests on the fitted dose curve; in most records, active means well fitted curve in the direction sought with a large enough effect; inconclusive means small, poorly fitted or top-dose-only effect, or another doubt; inactive means no such curve, though single readings can be large; an effect the other way counts as inactive or inconclusive.

CC(=O)Nc1cccc(NC(=S)Nc2ccc(F)c(Cl)c2)c1	Sm TGR block 28.2µM
COc1cc(OC)c(CN2CCc3c([nH]c4ccccc34)C2)cc1Br	Sm TGR block 35.5µM
Cc1oc(-c2ccc(Cl)cc2)cc1-c1nn2c(-c3ccoc3C)nnc2s1	RE007 growth inh inconclusive, Sm TGR block 22.4µM
CN(C)S(=O)(=O)c1cccc(NC(=S)Nc2cc(Cl)cc(Cl)c2)c1	Sm TGR block inconclusive
CC1CCN(C(=O)COC(=O)/C=C/c2ccco2)CC1	none (no result: LmPK inhibitor, Sm TGR block)
Cc1cc(C)c(N)c(C(=O)O)c1	none (no result: RE007 growth inh)
Nc1nc(F)nc2c1ncn2[C@@H]1O[C@H](COP(=O)(O)O)[C@@H](O)[C@@H]1O	none (no result: RE007 growth inh, LmPK inhibitor, Sm TGR block)
Cc1cc(C)cc(N=Cc2ccc([N+](=O)[O-])s2)c1	RE007 growth inh 40µM, Sm TGR block inconclusive
COc1ccc(CCNc2ncnc3c2c(-c2ccccc2)cn3-c2ccc(Cl)cc2)cc1OC	none (no result: RE007 growth inh, LmPK inhibitor)
CNC(=O)c1cc2c(n(-c3ccc(C)cc3)c1=O)CC(C)(C)CC2=O	none (no result: RE007 growth inh, LmPK inhibitor)
Cc1ccc(N(CC2CO2)S(=O)(=O)c2ccc([N+](=O)[O-])cc2)cc1 (stereo not given)	Sm TGR block 32µM
O=C(NC1CCCC1)c1sc(=S)n2c1[nH]c(=O)c1ccccc12	LmPK inhibitor 22.4µM
O=C(O)c1ccc(NC(=S)NC(=O)c2cncc(Br)c2)cc1	Sm TGR block 11.2µM
COC(=O)C1=C(c2c(C)noc2C)C[C@@H]2CC[C@H]1N2C(=O)N1CCOCC1	Sm TGR block 50.1µM (no result: LmPK inhibitor)
CCOC(=O)C(CS)NCCN[C@@H](CS)C(=O)OCC (stereo not given in full)	none (no result: RE007 growth inh, LmPK inhibitor, Sm TGR block)
CCOc1ccc(N=C(C)Nc2ccc(OCC)cc2)cc1	none (no result: RE007 growth inh, LmPK inhibitor, Sm TGR block)
CC1CCCC(C)N1C(=O)COC(=O)/C=C/c1ccco1 (stereo not given)	none (no result: LmPK inhibitor, Sm TGR block)
COC(=O)c1ccccc1NC(=O)COC(=O)/C=C/c1ccco1	Sm TGR block 25.1µM
COC(=O)/C(=C\c1ccc([N+](=O)[O-])o1)NC(=O)c1ccccc1	Sm TGR block inconclusive
CCCCCCCCCCCCCCCC(=O)OC[C@@H](NC(=O)C(Cl)Cl)[C@H](O)c1ccc([N+](=O)[O-])cc1	none (no result: RE007 growth inh, LmPK inhibitor, Sm TGR block)
CC1C/C(=C/c2ccccn2)C(=O)/C(=C/c2ccccn2)C1 (stereo not given)	RE007 growth inh 63µM, Sm TGR block 16µM
Cc1ccc(S(=O)(=O)CCC(=O)NCc2ccccc2)cc1	none
O=C(Nc1ccc(Br)cc1)c1cc(Br)c(Br)s1	none (no result: RE007 growth inh, LmPK inhibitor, Sm TGR block)
O=C(Nc1ccccn1)c1ccc(C(=O)c2ccccc2)cc1	none (no result: LmPK inhibitor)
CC1CC=C2C(C#N)=C(N)C(C#N)(C#N)C(c3cccs3)C2C1 (stereo not given)	Sm TGR block 50µM
CC(C)(C)CN1CCNC(=O)C1CC(=O)NCc1cccc(-n2cccn2)c1 (stereo not given)	none
Cc1ccc2cccc(NC(=O)C(C)Oc3ccc(Cl)cc3Cl)c2n1 (stereo not given)	none (no result: RE007 growth inh, LmPK inhibitor)
Cc1cccc(NCc2ccc(O)c3ncccc23)c1C	Sm TGR block 0.112µM
COC(=O)C1=C(C)NC(=O)/C1=C\c1cc(C)n(-c2cc(C)cc(C)c2)c1C	RE007 growth inh 10µM, Sm TGR block inconclusive
CNC(=S)Nc1ccc(Cc2ccncc2)cc1	Sm TGR block 39.8µM
O=[N+]([O-])c1ccc2c(c1)nc1n2CCN(C2CCCCC2)C1	Sm TGR block 35µM
CC1(C)Cc2noc(N)c2C(C)(C)N1O	Sm TGR block 2.8µM
OC(C#CCN1CCOCC1)(c1ccccc1)C1CC1 (stereo not given)	Sm TGR block 50.1µM
COc1ccc(OC)c(CCNC(=O)c2sc3nc4n(c(=O)c3c2C)CCC4)c1	none
Cc1ccc(S(=O)(=O)c2ccc([N+](=O)[O-])o2)cc1	RE007 growth inh 7.94µM (no result: LmPK inhibitor, Sm TGR block)
CCC(C)NC(=O)c1ccc2c(c1)N=C(C)c1cc(C)ccc1S2 (stereo not given)	none (no result: RE007 growth inh, LmPK inhibitor)
O=C(OCC(=O)N1CCCc2ccccc21)c1cc(Cl)ccc1O	none
O=c1[nH]c(=S)n(C2CC2)c(O)c1/C=N/Nc1cccc2ccccc12	Sm TGR block 35.5µM
CCOc1ccccc1N1C(=O)NC(=O)/C(=C/c2ccc3c4c(cccc24)CC3)C1=O	TbPYK inhibitor inconclusive, Sm TGR block 31.6µM
Clc1ccc(/C=C/c2nc3ccccc3[nH]2)cc1	TbPYK inhibitor inconclusive, RE007 growth inh inconclusive, LmPK inhibitor 8.91µM, Sm TGR block 25.1µM
COC(=O)CN1C(=O)CSc2ccc(S(=O)(=O)Nc3c(C)cc(C)cc3C)cc21	none (no result: RE007 growth inh, LmPK inhibitor)
